In the supplement of paper PMC4840960:

These compounds were tested on E18 rat cortical neuron-glia co-culture (assay: myelination (MBP fiber length per Olig2+ nucleus), % of 1 µM DAPT response (DMSO = 0) (% of DAPT); higher = more myelination, active = 50 or more). Conditions: 1 µM; treatment time: 8 days (DIV5-DIV13).
Method in brief: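 The myelination value was the continuous straight MBP fiber length per Olig2+ nucleus, scaled between 0.1 % DMSO (0) and a 1 µM positive control (100). It was measured in primary E18 rat cortical co-cultures treated with library compounds at 1 or 5 µM in myelination medium from DIV5 through DIV13. Cells were fixed in 4 % paraformaldehyde and stained for MBP, Olig2 and DAPI, and four 10X fields per well were imaged in duplicate wells.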

myelination, 174:
O=c1[nH]cc(F)c(=O)[nH]1 [5-Fluorouracil]

myelination, inactive:
CCCN(CCC)S(=O)(=O)c1ccc(C(=O)O)cc1 [Probenecid] 0.863, Cc1ccc(O)c([C@H](CCN(C(C)C)C(C)C)c2ccccc2)c1 [Tolterodine] -15.9, Cc1nnc(SCC2=C(C(=O)O)N3C(=O)[C@@H](NC(=O)Cn4cnnn4)[C@H]3SC2)s1 [Cefazolin] -6.67, CN1CCN(CCCN2c3ccccc3Sc3ccc(C(F)(F)F)cc32)CC1 [Trifluoperazine] -80.1, CCOC(=O)N1CCC(=C2c3ccc(Cl)cc3CCc3cccnc32)CC1 [Loratadine] -5.25, CC1(C)S[C@@H]2[C@H](NC(=O)Cc3ccccc3)C(=O)N2[C@H]1C(=O)O [Penicillin G] 12.3, CN(C/C=C/C#CC(C)(C)C)Cc1cccc2ccccc12 [Terbinafine] -6.59, COC(=O)Nc1nc2cc(C(=O)c3ccc(F)cc3)ccc2[nH]1 [Flubendazole] -24, CCN1CCN(C(=O)N[C@@H](C(=O)N[C@@H]2C(=O)N3[C@@H]2SC(C)(C)[C@@H]3C(=O)O)c2ccccc2)C(=O)C1=O [Piperacillin] -13.4, Oc1c(Cl)cc(Cl)c2cccnc12 [Chloroxine] -4.18, C[C@H](CS)C(=O)N1CCC[C@H]1C(=O)O [Captopril] -9.04, CCOC(=O)C1=C(COCCN)NC(C)=C(C(=O)OC)C1c1ccccc1Cl (configuration not stated) [Amlodipine] -4.57, C[C@H]1COc2c(C3(N)CC3)c(F)cc3c(=O)c(C(=O)O)cn1c23 [Pazufloxacin] -22.4, COc1ccc2c3c1O[C@H]1C[C@@H](O)C=C[C@@]31CCN(C)C2 [Galantamine] -60.3, Cc1ccccc1C(OCCN(C)C)c1ccccc1 (configuration not stated) [Orphenadrine] -7.59, CO[C@@]1(NC(=O)Cc2cccs2)C(=O)N2C(C(=O)O)=C(COC(N)=O)CS[C@@H]21 [Cefoxitin] -5.64, O=C1CCc2ccc(OCCCCN3CCN(c4cccc(Cl)c4Cl)CC3)cc2N1 [Aripiprazole] -54.9, CCCc1c(OCCCCc2nnn[nH]2)ccc(C(C)=O)c1O -11.5, C=CCc1ccc(O)c(-c2ccc(O)c(CC=C)c2)c1 [Honokiol] -2.87, CC(C)(O)c1ccccc1CC[C@@H](SCC1(CC(=O)O)CC1)c1cccc(/C=C/c2ccc3ccc(Cl)cc3n2)c1 [Montelukast] -10.2, CCN(CC)C(=O)C1(c2ccccc2)CC1CN (configuration not stated) [Milnacipran] -8.81, CCN1CCCC1CNC(=O)c1cc(S(=O)(=O)CC)ccc1OC (configuration not stated) [Sultopride] -20.9, c1ccc(CC2=NCCN2)cc1 [Tolazoline] -13.6, Clc1ccc(COC(Cn2ccnc2)c2ccc(Cl)cc2Cl)cc1 (configuration not stated) [Econazole] 0.139, Brc1c(NC2=NCCN2)ccc2nccnc12 [Brimonidine] -13.9, C#C[C@]1(O)CC[C@H]2[C@@H]3[C@H](C)CC4=C(CCC(=O)C4)[C@H]3CC[C@@]21C [Tibolone] -17.1

myelination, 148:
CCN(CC)C(=S)SSC(=S)N(CC)CC [Disulfiram]

Same assay, conditions: 5 µM; treatment time: 8 days (DIV5-DIV13)

myelination, inactive:
CN(C)CCOC(c1ccc(Cl)cc1)c1ccccn1 (configuration not stated) [Carbinoxamine] 8.5, CCc1c(C)[nH]c2c1C(=O)C(CN1CCOCC1)CC2 (configuration not stated) [Molindone] -25.8, NS(=O)(=O)c1cc2c(cc1C(F)(F)F)NC(Cc1ccccc1)NS2(=O)=O (configuration not stated) [Bendroflumethiazide] -27.7, Cc1cccc(Nc2ccncc2S(=O)(=O)NC(=O)NC(C)C)c1 [Torsemide] -4.35, NC(=O)c1ncn([C@@H]2O[C@H](CO)[C@@H](O)[C@H]2O)n1 [Ribavirin] 4.23, O=C(O)c1cc(=O)c2c(OCC(O)COc3cccc4oc(C(=O)O)cc(=O)c34)cccc2o1 [Cromolyn Sodium] -12.9, CC(C(O)c1ccc(O)cc1)N1CCC(Cc2ccccc2)CC1 (configuration not stated) [Ifenprodil] -83.6, COc1cc(/C=C/c2ccc(O)cc2)cc(OC)c1 [Pterostilbene] -12.2, CN(C)C(=O)C(CCN1CCC(O)(c2ccc(Cl)cc2)CC1)(c1ccccc1)c1ccccc1 [Loperamide] -21, CCCN(CCC)S(=O)(=O)c1ccc(C(=O)O)cc1 [Probenecid] 11.7, Cc1nnc(SCC2=C(C(=O)O)N3C(=O)[C@@H](NC(=O)Cn4cnnn4)[C@H]3SC2)s1 [Cefazolin] 6.84, CCOC(=O)N1CCC(=C2c3ccc(Cl)cc3CCc3cccnc32)CC1 [Loratadine] -5.18, CC1(C)S[C@@H]2[C@H](NC(=O)Cc3ccccc3)C(=O)N2[C@H]1C(=O)O [Penicillin G] 4.95, CCN1CCN(C(=O)N[C@@H](C(=O)N[C@@H]2C(=O)N3[C@@H]2SC(C)(C)[C@@H]3C(=O)O)c2ccccc2)C(=O)C1=O [Piperacillin] 5.13, C[C@H](CS)C(=O)N1CCC[C@H]1C(=O)O [Captopril] -9.32, C[C@H]1COc2c(C3(N)CC3)c(F)cc3c(=O)c(C(=O)O)cn1c23 [Pazufloxacin] 17.6, COc1ccc2c3c1O[C@H]1C[C@@H](O)C=C[C@@]31CCN(C)C2 [Galantamine] -40.7, Cc1ccccc1C(OCCN(C)C)c1ccccc1 (configuration not stated) [Orphenadrine] -2.71, CO[C@@]1(NC(=O)Cc2cccs2)C(=O)N2C(C(=O)O)=C(COC(N)=O)CS[C@@H]21 [Cefoxitin] -13.8, CCCc1c(OCCCCc2nnn[nH]2)ccc(C(C)=O)c1O 1.2, CCN(CC)C(=O)C1(c2ccccc2)CC1CN (configuration not stated) [Milnacipran] -7.54, CCN1CCCC1CNC(=O)c1cc(S(=O)(=O)CC)ccc1OC (configuration not stated) [Sultopride] -59.3, Brc1c(NC2=NCCN2)ccc2nccnc12 [Brimonidine] -32, C#C[C@]1(O)CC[C@H]2[C@@H]3[C@H](C)CC4=C(CCC(=O)C4)[C@H]3CC[C@@]21C [Tibolone] -13.2
